TDP1 cell CPT = growth inhibition of DT40 Tdp1-/-;hTDP1 cells with camptothecin (screen for TDP1 inhibitors); 12% of 420,000 active; chicken DT40 Tdp1-/-;hTDP1 cells + 20 nM CPT, ATP luminescence, 48 h; Potency, µM (series often up to 46.2 µM), for the others: top-dose activity change, negative = growth inhibition, most hits filed as inhibitors; also: potency is read from the fitted curve at half-maximal effect; nearly all actives have a fitted effect of over 55% in size
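Cell growth measured by CellTiter-Glo luminescence after a minimum 48 h, 37 C compound exposure with 20 nM CPT in Tdp1-knockout DT40 cells stably expressing hTDP1, seeded 400/well; qHTS titration format.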
DT40 TDP1 no CPT = qHTS for Inhibitors of human tyrosyl-DNA phosphodiesterase 1 (TDP1): qHTS in cells in absence of CPT; DT40 Tdp1-/- hTDP1 cells, no CPT, ATP luminescence, 48 h; Potency, µM (top dose mostly 46.2 µM), for the others: at the highest dose activity change, negative = growth inhibition, usual class: inhibitors; 15% of 420,000 active; also: potency is read from the fitted curve at half-maximal effect; nearly all actives have a fitted effect of over 55% in size
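Cells were dispensed at 400 per well, compounds added by pin tool, plates incubated ≥48 hr at 37 °C, then CellTiter-Glo added for 30 min at room temperature before luminescence reading. Line: DT40 Tdp1-/- complemented with hTDP1; camptothecin omitted.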
IL-1B inflam inh = blocks inflammasome-driven IL-1 beta release; AID 743279; activity change, % at 57.5 µM; THP-1 LPS/ATP IL-1B secretion, AlphaLISA, 16 h; hits give low values; 4.7% of 360,000 active; in the data active = activity change below about -50%; inconclusive = mostly about -30% to -49%
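THP-1 cells pretreated 1 hr with compounds (up to 57.5 uM final), then stimulated with LPS (250 ng/mL final) plus ATP (1.25 mM final); secreted IL-1B measured by AlphaLISA after 16 hr, decreased signal indicating inhibition.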
CtBP-E1A blk = blocks the CtBP interaction with E1A; AlphaScreen GST-E1A/His-CtBP binding, 1536-well; hits give low values; activity change, % (concentration not given with the values); 0.49% of 340,000 active; in the data active = activity change below about -65%; inconclusive = mostly about -30% to -63%
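Homogeneous bead-based format: GST-tagged E1A captured on glutathione donor beads, His-tagged CtBP on nickel acceptor beads; compounds precede bead addition by 2 h at 37 °C.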
Six1-Eya2 blk = inhibitors of human Six1/Eya2 interaction; AlphaScreen GST-Six1/His-Eya2 binding, biochemical; hits give low values; 0.56% of 360,000 active; activity change, % (test concentration not listed); Q15475+O00167; AID 651725; in the data active = activity change below about -65%; inconclusive = mostly about -30% to -63%
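Six1/Eya2 binding was read as AlphaScreen signal after compounds were pinned into GST-Six1 plus His-tagged Eya2 (5X stock 250/500 nM) in pH 8.0 Tris/NaCl/TCEP buffer, beads added, then incubated 1 h, 37 C, dark.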
TDP1 inh = blocks human tyrosyl-DNA phosphodiesterase 1. 0.28% of 350,000 active. recombinant TDP1, AlphaScreen DNA substrate cleavage. Potency, µM (series often up to 130 µM), for the others: top-dose activity change, negative = inhibition, actives largely listed as inhibitors; also: potency is read from the fitted curve at half-maximal effect; nearly all actives have a fitted effect of over 40% in size
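Here, a 5' biotin and 3' phosphotyrosine-FITC DNA oligonucleotide reports Tdp1 activity: intact substrate bridges AlphaScreen beads, while cleavage leaves a 3' phosphate and drops signal. All incubations at room temperature.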
Numbers without * were called inactive; u = inconclusive; x = no result given; ! = not confirmed by another sample; [ ] = remark or other dose. Compounds with a hit are over-represented: about 18% of the library has one in this group of screens. Unless noted, calls follow the shape of the dose curve; as a rule, active = well fitted curve in the direction sought with a large enough effect; inconclusive = small, poorly fitted or top-dose-only effect, or another doubt; inactive = no such curve, though single readings can be large; an effect the other way counts as inactive or inconclusive. % is scaled to controls: 0 for no effect and ±100 for the full control effect.

SMILES	TDP1 cell CPT	DT40 TDP1 no CPT	IL-1B inflam inh	CtBP-E1A blk	Six1-Eya2 blk	TDP1 inh
COC(=O)c1cn(CCC#N)nc1-c1ccc2ccccc2c1	7.5%	-3.2%	-50.6*	-1.4	15.3	x
Cc1cc2nc(-c3ccc(NC(=O)c4ccc(OCC(C)C)cc4)cc3)oc2cc1C	-0.6%	3.9%	x	x	x	-3.1%[12.3 µM]
COc1ccc(-c2cc3nc(-c4ccccc4)cc(N4CCN(C(=O)c5ccccc5)CC4)n3n2)cc1	14.6µM*	4.11µM*	31.7	12.3	25.8	x
CN(Cc1ccccc1)C(=O)COC(=O)c1ccc(=O)n(Cc2ccccc2)n1	15.5%	16.0%	10.7	3.8	4.8	x
CCOc1ccc(C(=O)NC(=S)N(Cc2ccccc2)Cc2ccccc2)cc1	20.6µM*	u	1.5	-8.5	-9.6	11.8%
CCN(CC)c1ccc(NC(=S)Nc2ccc(F)cc2)cc1	u	23.1µM*	u	-19.8	u	7.9%
COc1cccc(-c2ccc3ncnc(NCc4cccc(C)c4)c3c2)c1	x	x	x	x	x	1.9%
Cc1ccc(CNC(=O)c2nc(SCc3cccc(C)c3)ncc2Cl)cc1	u	u	x	x	x	4.7%
Cc1cc(-c2ccccc2)n(-c2cc(N/N=C/c3ccccc3O)ncn2)n1	4.61µM*	3.26µM*	49.5	20.3	-5.7	5.5%
COc1cccc(CN2CCCC(C(=O)c3ccc4c(c3)OCO4)C2)c1O (stereo not drawn)	-14.5%	-0.1%	-23.9	-1.9	-7.4	0.0%
CC(O)(c1ccccc1)c1nc(-c2ccc(F)c(Cl)c2)cs1 (stereo not drawn)	u	u	6.8	-12.2	2.1	x
Cn1nc(C(F)(F)F)c(-c2cccc(C(F)(F)F)c2)c1NC(=O)Nc1ccc(F)cc1	16.4µM*	14.6µM*	-1.4	0.4	-0.8	2.7%
O=C(COc1ccccc1Cl)Nc1ccc2c(c1)OCCO2	u	u	2.7	10.6	8.1	-2.6%
CC(=O)c1cccc(NC(=O)c2ccc3nc(C(C)C)oc3c2)c1	u	16.4µM*	x	x	x	1.8%
CO/N=C\[C@@H](OC)[C@H](C)/C=C\CC(=O)OC	x	x	x	x	x	6.9%[21 µM]
O=C(COC(=O)c1nsc(Cl)c1Cl)NC1CCCCC1	-1.3%	-1.8%	14.7	5.0	6.0	4.6%[0.0935 µM]
CNCCCOc1ccc2c(c1)CCC2	u	u	-0.7	0.6	3.8	2.4%
O=C(Nc1ccc(Br)cc1)C1C2C=CC3(O2)C1C(=O)N(CCN1CCOCC1)C3C(=O)NC1CCCCC1 (stereo not drawn)	15.3%	5.7%	16.0	7.7	3.0	1.2%
CCCn1c(SCC(=O)Nc2ccc(NC(=O)CC)cc2)nc2c1c(=O)n(C)c(=O)n2C	0.4%	20.6µM*	-6.9	-5.9	-8.4	3.9%
CCN1CCN(CCCN(Cc2ccco2)C(=S)Nc2ccc(Cl)cc2)CC1	-6.0%	-14.3%	-27.8	2.8	0.0	0.0%
CCOC(=O)c1ccc(NC(=O)c2nc(S(=O)(=O)Cc3ccccc3)ncc2Cl)cc1	0.461µM*	1.3µM*	-104.7*	-8.6	2.5	7.7%
COc1ccccc1CNC(=O)Cn1c(=O)oc2cc(S(=O)(=O)NCc3ccccc3)ccc21	10.3µM*	18.4µM*	x	x	x	0.9%
COC(=O)C(NC(=O)CCc1c(C)nc2c(-c3ccccc3)c(C)nn2c1C)C(C)C (stereo not drawn)	u	25.9µM*	x	x	x	0.0%
O=C(CN1CCN(S(=O)(=O)c2ccc(Br)cc2)CC1)N/N=C/c1cccs1	-1.9%	-28.7%	-6.5	-4.1	1.6	5.5%
COc1ccc(C(=O)NCc2ccc3c(c2)CCN3C(=O)c2ccc(Cl)cc2)c(OC)c1	18.4µM*	18.4µM*	x	x	x	6.4%
Cc1ccc2ccc(C(Nc3cccc(C(F)(F)F)c3)c3cccnc3)c(O)c2n1 (stereo not drawn)	u	u	59.6	x	-4.7	9.8%

Screening data deposited in PubChem BioAssay by National Center for Advancing Translational Sciences (NCATS).
